A selection: hits, their analogues and other compounds. The true share with any hit is near 7.3%.
FMDV antiviral – blocks foot and mouth disease virus; Potency, µM (highest dose often 57.9 µM), without a hit: at the top dose activity change, negative = inhibition, usual class: inhibitors; FMDV antiviral cell-based qHTS; 1.2% of 410,000 active; calls by dose curve; tested in HEK293T cells; note: read-out not given here; potency is the fitted concentration of half-maximal effect; nearly all actives have a fitted effect of over 45% in size
VACV Venus inh – vaccinia inhibition (Venus reporter); Potency, µM (top dose mostly 36.5 µM), without a hit: at the top dose activity change, negative = inhibition, most hits filed as inhibitors; 0.46% of 330,000 active; Vaccinia virus Venus reporter expression, fluorescence; calls by dose curve; tested in A549 cells; note: potency is the fitted concentration of half-maximal effect; nearly all actives have a fitted effect of over 30% in size
HCMV antiviral – human cytomegalovirus inhibition; AID 1259415; 4.5% of 410,000 active; activity change, negative = inhibition, % at 57.5 µM; HFF cells, HCMV-luciferase reporter, 72 h; hits give low values; in the data active = activity change below about -60%; inconclusive = no clear call, values can overlap the other calls; inactive = above about -39%
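Cell-based, HFFs, 1000 cells/well, 16 h 37C; cpds in DMSO + HCMV-luc, MOI 1 PFU/cell; 72 h 37C; OneGlo luminescence after 5 min RT; norm. to buffer vs Salinomycin 10uM.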
HCV inh – blocks hepatitis C virus | AID 651820 | Huh7.5.1 HCVcc-Cre infection, luciferase reporter, 44 h | 3.4% of 340,000 active | Potency, µM (highest dose often 41.8 µM), for inactives: top-dose activity change, negative = inhibition, most hits filed as inhibitors; active = well fitted inhibition curve with a large enough effect; inconclusive = small, poorly fitted or top-dose-only effect, or another doubt; inactive = no such curve, though single readings can be large or run the other way; note: potency is the fitted concentration of half-maximal effect
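HCVcc-Cre virus at an moi near 0.5 was added right after compound to cells cultured 4 h from seeding (1,000 cells/well). Luciferase activity was determined 44 h later, 15 min after substrate addition at RT.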
Vaccinia mCherry – inhibitors of vaccinia virus infection (mCherry reporter signal); AID 720579; 0.63% of 310,000 active; Vaccinia virus mCherry reporter infection, fluorescence; Potency, µM (series often up to 36.5 µM), inactives show top-dose activity change, negative = inhibition, hits mostly inhibitors; calls by dose curve; tested in A549 cells; note: potency is the fitted concentration of half-maximal effect; nearly all actives have a fitted effect of over 35% in size
* hit, by the source's call; i = inactive; ? = inconclusive; . = no result shown; ! = not active in a repeat; [ ] = remark or other dose. % is set by controls: 0 for no effect and ±100 for the full control effect.

SMILES	FMDV antiviral	VACV Venus inh	HCMV antiviral	HCV inh	Vaccinia mCherry
O=C(Nc1cccc(C(=O)N2CCN(c3ccc(F)cc3)CC2)c1)c1nsc2ccccc12	0%	-7%	42	.	-18%
CSc1ccccc1NC(=O)Cc1ccccc1[N+](=O)[O-]	4%	.	-6	0%	.
COc1ccc(/C=N/NC(=O)c2ccc(N3CCCC3=O)cc2)cc1	0%	6%	-22	-17%	i
N#C/C(=C/c1ccc2c(c1)OCO2)C(=O)NCCc1c[nH]c2ccccc12	-7%	.	-16	-9%	.
CCN(C)C(=O)C1=COC2=NC(=O)N(Cc3cccc(Cl)c3)CCN12	.	.	-7	.	.
CCOc1ccc(NC(=O)CSc2nnc(CC)c(CC)n2)cc1	7%	-10%	0	.	-7%
CC(NC(=O)c1cccnc1)c1nnc2n1CCN(Cc1ccc(F)cc1F)CC2 (stereo unspecified)	-6%	-2%	.	.	-7%
COc1cc(C=C2C(=O)OC(c3ccccc3)OC2=O)cc(Br)c1O (stereo unspecified)	10µM*	-5%	3	15%	i
Cc1cc(N2CCCCC2)nc(NCc2ccccc2)n1	32µM*	?	-64*	?	?
Cc1cc(O)cc(O)c1/C=N/NC(=O)c1ccc2c(c1)OCCO2	-16%	?	-100*	.	2µM*
Cn1nnnc1Sc1ncnc2scc(-c3cccc4c3sc3ccccc34)c12	28µM*	.	-92*	.	.
CCOc1ccc2nc(NC(=O)c3ccccn3)sc2c1	-84%	?	-100*	?	7.9µM*
COCCCN(C(=O)c1ccccc1F)c1nc(-c2ccc(OC)cc2)cs1	-11%	.	9	10µM*	.
Cc1cc2oc(=O)c(CC(=O)NCCCN(C)C)c(C)c2c2occ(C(C)(C)C)c12	-10%	?	.	10µM*	13µM*
CS(=O)(=O)c1ccc(NC(=O)COc2ccccc2C(=O)Nc2ccccc2)cc1	.	-17%	.	.	-15%
CS(=O)(=O)c1ccccc1C(=O)Nc1cccc(-c2nc3ccccc3o2)c1	?	.	-11	11µM*	.
C=C1C=C(C(F)F)n2ncc(C(=O)NCc3ccc(OC)c(OC)c3)c2N1	.	?	.	.	-13%
O=C(Nc1ccc([N+](=O)[O-])cc1Cl)c1cc(Cl)ccc1O	6.3µM*!	?	-98*	1.3µM*	?
Cc1nc(-c2ccccn2)nc(N(C)c2ccccc2)c1Cl	-8%	.	-61*	10µM*	.
CC(C)Oc1ccc(CNC(=S)Nc2ccccc2)cc1Cl	29%	.	37	-2%	.
COc1ccc(N(C)S(=O)(=O)c2cccc(C(=O)Nc3nc4ccccc4[nH]3)c2)cc1	?	?	?	?	-25%
COc1cc(-c2nnc(COc3ccc4ccccc4c3)o2)cc(OC)c1OC	0%	-20%	-107*	-4%	-21%
O=C(CNSc1ccc([N+](=O)[O-])cc1[N+](=O)[O-])OCc1ccccc1	.	.	-24	.	.
O=C(CNCC(=O)Nc1ccc(F)c(F)c1F)Nc1ccc(F)c(F)c1F	-4%	.	-83*	14%	.
COc1cccc2c1C(=O)c1c(O)c3c(c(O)c1C2=O)C[C@@](O)(C(C)=O)C[C@@H]3O[C@H]1C[C@H](N)[C@H](O)[C@H](C)O1	-15%	i	-100*	6.3µM*!	228%
SMILES	FMDV antiviral	VACV Venus inh	HCMV antiviral	HCV inh	Vaccinia mCherry
Cc1cc(Nc2cccc(Cl)c2)nc2ccc(NC(=O)Cc3ccc(Cl)cc3)cc12	-29%	?	-104*	.	-26%
O=C(Nc1ccc(Oc2c(F)c(F)c(F)c(F)c2F)cc1)OC1CCN2Cc3ccccc3N=C12 (stereo unspecified)	20µM*	-13%	.	3.2µM*	-4%
CCN(CC)S(=O)(=O)c1ccc2[nH]cc(C(=O)NCCN3CCCCCC3)c(=O)c2c1	-3%	2%	-17	-10%	2%
O=C(c1ccc(NS(=O)(=O)c2cccc(F)c2)cc1)N1CCCCC1	-8%	.	-73*	-6%	.
CCOc1ccc(CCNC(=O)CCn2c(=O)c3cccn3c3ccc(F)cc32)cc1OCC	-17%	-15%	3	.	-13%
O=C(c1ccccc1C(F)(F)F)N1CC2ON=C(c3c(F)cccc3Cl)C2C1 (stereo unspecified)	.	.	-1	.	.
CCOCCCNC(=S)N1CCCN(c2nc3cc(C)cc(C)c3cc2C#N)CC1	-10%	-28%	14	11µM*	?
CCc1cc(C(=O)OC)c(NC(=O)c2ccoc2C)s1	-24%	.	-21	10µM*	.
Cc1cc(C)c(CN2CCN(C(=O)Cn3cc(C)c(=O)[nH]c3=O)CC2)c(C)c1	.	.	-21	.	.
COC(=O)C1=C(c2ccc(OCc3ccccc3)cc2)C[C@@H]2CC[C@H]1N2C(=O)NCc1ccc(C(C)(C)C)cc1	-23%	?	-7	.	-29%

Source: PubChem BioAssay (National Center for Advancing Translational Sciences (NCATS))
